Experimental data taken from PubChem BioAssay (EPA / NIEHS).
Records with an inconclusive call do not appear. Active and inactive are the calls of the source. Rule for the calls, unless noted: active = hit-call score of the fitted dose curve at least 0.9, where 1 is the maximum; inactive = score below 0.9.

Experiments:
[1] = target: Nuclear respiratory factor 1 (Homo sapiens) (UniProt Q16656); assay: ATG_NRF1_CIS: Attagene CIS-FACTORIAL HepG2 Assay for human Nuclear Respiratory Factor 1 (NRF1) Orphan Gene (AID 2282987); settings: HepG2 NRF1 cis-element reporter, Attagene multiplex; actives raise or lower the signal
Nuclear respiratory factor 1 (Homo sapiens), sequence (Q16656 whole entry, looked up): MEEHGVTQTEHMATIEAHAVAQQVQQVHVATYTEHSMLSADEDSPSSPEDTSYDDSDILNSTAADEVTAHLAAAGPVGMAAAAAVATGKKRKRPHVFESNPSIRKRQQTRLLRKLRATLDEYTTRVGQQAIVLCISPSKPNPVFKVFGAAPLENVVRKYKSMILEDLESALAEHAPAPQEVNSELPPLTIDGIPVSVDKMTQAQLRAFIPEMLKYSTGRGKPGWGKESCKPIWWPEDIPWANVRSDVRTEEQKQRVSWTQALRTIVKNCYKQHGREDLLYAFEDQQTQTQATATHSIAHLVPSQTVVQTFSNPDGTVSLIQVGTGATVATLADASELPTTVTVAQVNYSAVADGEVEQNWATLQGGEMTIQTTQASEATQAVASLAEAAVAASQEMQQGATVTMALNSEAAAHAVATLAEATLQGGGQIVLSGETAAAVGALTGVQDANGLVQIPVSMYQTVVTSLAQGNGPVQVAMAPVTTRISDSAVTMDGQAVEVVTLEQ
In short: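 Endogenous NRF1-driven reporter transcription in transfected HepG2 cells after 24 h treatment. Readout: RT-PCR products, 6-FAM labelled and resolved by capillary electrophoresis; changes fitted both directions relative to DMSO.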

[2] = ATG_NFI_CIS: Attagene CIS-FACTORIAL HepG2 Assay for human Nuclear Factor I (NFI) (AID 2282989); settings: HepG2 cis-regulatory reporter, NFI response element transcription; actives raise or lower the signal
In short: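 Multiplexed cis-reporter system in human HepG2 cells reports native TF activity as reporter mRNA induction 24 h post-dose. Fragments labelled with 6-FAM, HpaI-digested and resolved by capillary electrophoresis; activity fitted both directions versus DMSO.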

[3] = target: Myc proto-oncogene protein (Homo sapiens) (UniProt P01106); assay: ATG_Myc_CIS: Attagene CIS-FACTORIAL HepG2 Assay for human Myelocytomatosis (Myc) Proto-Oncogene Transcription Factor (AID 2282990); settings: HepG2, Attagene cis-reporter transcription factor activity; actives raise or lower the signal
Myc proto-oncogene protein (Homo sapiens), sequence (P01106 whole entry, looked up): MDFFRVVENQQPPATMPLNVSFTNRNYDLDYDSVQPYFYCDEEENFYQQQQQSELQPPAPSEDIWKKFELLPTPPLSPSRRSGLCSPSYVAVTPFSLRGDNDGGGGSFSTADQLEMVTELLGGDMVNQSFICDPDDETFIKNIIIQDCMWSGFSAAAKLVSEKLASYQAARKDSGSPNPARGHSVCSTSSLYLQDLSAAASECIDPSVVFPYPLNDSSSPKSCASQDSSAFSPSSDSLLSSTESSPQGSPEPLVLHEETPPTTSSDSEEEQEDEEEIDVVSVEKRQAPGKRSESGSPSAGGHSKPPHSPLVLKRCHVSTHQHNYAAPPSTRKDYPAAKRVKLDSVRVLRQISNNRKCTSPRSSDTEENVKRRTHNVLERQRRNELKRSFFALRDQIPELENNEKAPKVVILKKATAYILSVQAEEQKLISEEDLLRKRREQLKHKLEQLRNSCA
In short: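 HepG2, transient MRTU transfection (cis promoters, endogenous TFs); 24 h dosing; TriZol RNA → oligo(dT) RT → PCR → 6-FAM primer extension → HpaI cut → CE. Bidirectional fit vs DMSO.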

[4] = ATG_NF_kB_CIS: Attagene CIS-FACTORIAL HepG2 Assay for human Nuclear Factor Kappa B (NF-kB) (AID 2282991); settings: HepG2 Attagene cis-factorial NF-kB reporter mRNA; actives raise or lower the signal
In short: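 Readout is reporter transcript level, gain or loss versus DMSO, measured 24 h post-dose via RT-PCR, fluorescent labelling and capillary electrophoresis. Human HepG2 liver cells carried transiently transfected CIS reporter constructs reflecting endogenous factors.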

[5] = ATG_NRF2_ARE_CIS: Attagene CIS-FACTORIAL HepG2 Assay for human Nuclear Factor Erythroid 2 Related Factor 2 (NFR2) response to Antioxidant Response Elements (ARE) (AID 2282992); settings: HepG2 Attagene ARE/NRF2 reporter, transcription factor activity; actives raise or lower the signal
In short: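 Endogenous transcription factor activity read out as reporter transcript levels (RT-PCR plus capillary electrophoresis, fluorescence) in transiently transfected HepG2 cells. Measured at 24 h after dosing; gain or loss of signal fitted versus DMSO.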

[6] = ATG_Oct_MLP_CIS: Attagene CIS-FACTORIAL HepG2 Assay for human Octamer-Binding Transcription Factor (Oct) (AID 2282993); settings: HepG2 Attagene cis-factorial Oct reporter, mRNA; actives raise or lower the signal
In short: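 After 24 h compound exposure, transfected HepG2 cells were lysed for total RNA; reporter-specific cDNA was PCR-amplified, fluorescently labelled and sized by capillary electrophoresis. Bidirectional curve fitting used DMSO as baseline.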

[7] = BSK_3C_TissueFactor: BioMAP Diversity Plus: 3C Assay for Tissue Factor Biomarker Activity (AID 2282997); settings: BioMAP 3C HUVEC, tissue factor biomarker readout; actives raise or lower the signal
In short: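 In this endothelial system, HUVEC are treated for 24 h and Tissue Factor is assessed by ELISA, normalised to DMSO.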

[8] = BSK_3C_uPAR: BioMAP Diversity Plus: 3C Assay for Urokinase-type plasminogen activator receptor (uPAR) Biomarker Activity (AID 2282998); settings: BioMAP 3C HUVEC, uPAR biomarker ELISA; actives raise or lower the signal
In short: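 Values derive from bidirectional curve fitting relative to DMSO, which served as baseline of activity. uPAR was measured by ELISA in human umbilical vein endothelial primary cultures 24 h after compound addition.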

[9] = BSK_3C_VCAM1: BioMAP Diversity Plus: 3C Assay for Vascular cell adhesion molecule 1 (VCAM1) Biomarker Activity (AID 2282999); settings: BioMAP 3C HUVEC, VCAM1 ELISA, cytokine-stimulated; actives raise or lower the signal
In short: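 Activity fitted in both directions relative to DMSO, with ELISA measurement of the surface marker on primary HUVEC (3C) at 24 h post-treatment; parallel SRB staining (0.1% SRB, TCA-fixed, 560 nm) flagged overt cytotoxicity.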

[10] = BSK_4H_Eotaxin3: BioMAP Diversity Plus: 4H Assay for Eotaxin 3 Biomarker Activity (AID 2283000); settings: primary human endothelial cells (HUVEC); actives raise or lower the signal
In short: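 ELISA quantitation of CCL26 (Eotaxin-3) protein from chemically dosed human vascular endothelial cells at 24 h; increases and decreases both scored relative to DMSO-treated baseline.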

[11] = read-out: Intercellular Adhesion Molecule 1 (ICAM1), ICAM1 (gene 3383); assay: BSK_3C_ICAM1: BioMAP Diversity Plus: 3C Assay for Intercellular Adhesion Molecule 1 (ICAM1) Biomarker Activity (AID 2283003); settings: primary human endothelial cells (HUVEC); actives raise or lower the signal
In short: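 Using DMSO as baseline, bidirectional curve fitting was applied to ICAM-1 ELISA signals from HUVEC in the 3C system, measured 24 h after compound addition.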

[12] = target: human Retinoic Acid Receptor beta (RARb), RARB (gene 5915) (UniProt P10826); assay: ATG_RARb_TRANS: Attagene TRANS-FACTORIAL HepG2 Assay for human Retinoic Acid Receptor beta (AID 2283004; active = hit-call score of the fitted dose curve at least 0.9, where 1 is the maximum)
human Retinoic Acid Receptor beta (RARb), RARB (gene 5915), sequence (P10826 whole entry, looked up, the tested form may be a part): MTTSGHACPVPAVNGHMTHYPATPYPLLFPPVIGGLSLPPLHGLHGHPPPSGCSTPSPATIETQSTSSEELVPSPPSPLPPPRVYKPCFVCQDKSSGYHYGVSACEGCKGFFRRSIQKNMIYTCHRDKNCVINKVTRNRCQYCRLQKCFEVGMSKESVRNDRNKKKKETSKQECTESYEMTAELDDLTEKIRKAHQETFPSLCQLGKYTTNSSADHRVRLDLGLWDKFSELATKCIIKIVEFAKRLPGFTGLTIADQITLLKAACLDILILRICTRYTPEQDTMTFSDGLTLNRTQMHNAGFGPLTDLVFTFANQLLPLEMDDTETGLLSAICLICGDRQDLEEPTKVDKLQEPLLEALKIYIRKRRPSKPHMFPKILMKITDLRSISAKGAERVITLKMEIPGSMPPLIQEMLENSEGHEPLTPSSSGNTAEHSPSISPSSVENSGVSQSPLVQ
In short: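 Fluorescent capillary-electrophoresis detection of GAL4-UAS reporter mRNA defines the endpoint, with induction over DMSO-treated wells scored as activity. Transiently transfected human hepatoma HepG2 cells expressing exogenous NR–Gal4 proteins are exposed to test chemicals for 24 h.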

[13] = BSK_3C_Proliferation: Cell Proliferation Assessment in the BioMAP Diversity Plus: 3C Assay (AID 2283006); settings: primary human endothelial cells (HUVEC);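 for AC50: potency may reflect either rise or fall in cell number versus DMSO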
In short: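 Measured here: sulforhodamine B (0.1%) staining of TCA-fixed sub-confluent umbilical vein endothelial cultures 48 h post-dosing, absorbance 560 nm. DMSO served as negative control and baseline; both signal gain and loss were modelled.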

[14] = target: Peroxisome proliferator-activated receptor gamma (Homo sapiens) (UniProt P37231); assay: ATG_PPARg_TRANS: Attagene TRANS-FACTORIAL HepG2 Assay for human Peroxisome Proliferator-activated Receptor-gamma (PPARg) (AID 2283007; active = hit-call score of the fitted dose curve at least 0.9, where 1 is the maximum)
Peroxisome proliferator-activated receptor gamma (Homo sapiens), sequence (P37231 whole entry, looked up, the tested form may be a part): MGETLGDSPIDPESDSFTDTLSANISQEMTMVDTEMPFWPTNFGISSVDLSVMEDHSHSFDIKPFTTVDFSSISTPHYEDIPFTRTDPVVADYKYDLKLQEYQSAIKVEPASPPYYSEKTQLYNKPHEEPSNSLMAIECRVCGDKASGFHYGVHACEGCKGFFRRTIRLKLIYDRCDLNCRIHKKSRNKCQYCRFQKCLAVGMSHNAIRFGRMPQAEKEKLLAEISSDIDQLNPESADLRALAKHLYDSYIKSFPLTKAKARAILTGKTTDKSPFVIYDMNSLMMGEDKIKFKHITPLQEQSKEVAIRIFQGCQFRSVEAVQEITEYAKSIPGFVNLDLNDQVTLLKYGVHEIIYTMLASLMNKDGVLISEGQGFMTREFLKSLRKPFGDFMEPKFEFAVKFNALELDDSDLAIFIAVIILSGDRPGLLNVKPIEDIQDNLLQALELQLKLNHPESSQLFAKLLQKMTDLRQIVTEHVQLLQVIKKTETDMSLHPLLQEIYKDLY
In short: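 After 24 h of chemical exposure, transfected HepG2 cells carrying PPARγ-Gal4 chimera reporter constructs are lysed for RNA. Reporter transcripts are measured by RT-PCR and capillary electrophoresis with fluorescent labelling, and gain of signal is fitted versus DMSO.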

[15] = target: human Retinoic Acid Receptor gamma (RARg), RARG (gene 5916) (UniProt P13631); assay: ATG_RARg_TRANS: Attagene TRANS-FACTORIAL HepG2 Assay for human Retinoic Acid Receptor gamma (RARg) (AID 2283009; active = hit-call score of the fitted dose curve at least 0.9, where 1 is the maximum)
human Retinoic Acid Receptor gamma (RARg), RARG (gene 5916), sequence (P13631 whole entry, looked up, the tested form may be a part): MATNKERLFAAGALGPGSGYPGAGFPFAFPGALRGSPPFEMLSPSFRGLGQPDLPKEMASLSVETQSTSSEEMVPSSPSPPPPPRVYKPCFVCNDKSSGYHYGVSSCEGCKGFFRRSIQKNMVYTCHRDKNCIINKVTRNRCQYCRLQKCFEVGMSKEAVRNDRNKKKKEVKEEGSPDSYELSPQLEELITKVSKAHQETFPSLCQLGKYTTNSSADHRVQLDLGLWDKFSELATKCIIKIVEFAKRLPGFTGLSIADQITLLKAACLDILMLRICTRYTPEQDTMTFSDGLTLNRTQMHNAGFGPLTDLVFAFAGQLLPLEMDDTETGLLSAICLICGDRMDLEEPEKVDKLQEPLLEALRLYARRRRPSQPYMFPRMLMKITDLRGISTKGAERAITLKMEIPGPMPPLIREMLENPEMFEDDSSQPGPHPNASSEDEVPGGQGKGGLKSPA
In short: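 Gain-of-signal relative to DMSO is reported from fluorescent capillary electrophoresis of RT-PCR reporter products. These came from HepG2 cells expressing transfected RARg-GAL4 chimeras with UAS reporters, harvested 24 h after dosing.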

[16] = target: human RAR-related Orphan Receptor beta (RORb), RORB (gene 6096) (UniProt Q92753); assay: ATG_RORb_TRANS: Attagene TRANS-FACTORIAL HepG2 Assay for human RAR-related Orphan Receptor beta (RORb) (AID 2283010; active = hit-call score of the fitted dose curve at least 0.9, where 1 is the maximum)
human RAR-related Orphan Receptor beta (RORb), RORB (gene 6096), sequence (Q92753 whole entry, looked up, the tested form may be a part): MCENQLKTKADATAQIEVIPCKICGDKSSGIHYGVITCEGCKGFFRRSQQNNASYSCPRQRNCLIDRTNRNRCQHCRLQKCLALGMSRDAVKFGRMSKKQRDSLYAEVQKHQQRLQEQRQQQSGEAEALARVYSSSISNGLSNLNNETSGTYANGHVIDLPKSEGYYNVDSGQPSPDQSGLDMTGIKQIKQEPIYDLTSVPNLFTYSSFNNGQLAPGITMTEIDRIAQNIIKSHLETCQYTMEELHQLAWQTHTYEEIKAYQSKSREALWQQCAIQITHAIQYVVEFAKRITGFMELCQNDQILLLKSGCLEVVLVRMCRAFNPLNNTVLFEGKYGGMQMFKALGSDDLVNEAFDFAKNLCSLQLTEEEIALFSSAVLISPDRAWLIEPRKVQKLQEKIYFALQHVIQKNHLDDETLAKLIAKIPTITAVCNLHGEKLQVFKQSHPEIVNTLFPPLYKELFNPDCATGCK
In short: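 Multiplexed transcription-factor reporter assay: HepG2 cells transiently carrying NR-Gal4/GAL4-UAS constructs, 24 h treatment, mRNA quantified by RT-PCR plus capillary electrophoresis fluorescence; activity scored as induction over DMSO.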

[17] = target: human RAR-related Orphan Receptor gamma (RORg), RORC (gene 6097) (UniProt P51449); assay: ATG_RORg_TRANS: Attagene TRANS-FACTORIAL HepG2 Assay for human RAR-related Orphan Receptor gamma (RORg) (AID 2283011; active = hit-call score of the fitted dose curve at least 0.9, where 1 is the maximum)
human RAR-related Orphan Receptor gamma (RORg), RORC (gene 6097), sequence (P51449 whole entry, looked up, the tested form may be a part): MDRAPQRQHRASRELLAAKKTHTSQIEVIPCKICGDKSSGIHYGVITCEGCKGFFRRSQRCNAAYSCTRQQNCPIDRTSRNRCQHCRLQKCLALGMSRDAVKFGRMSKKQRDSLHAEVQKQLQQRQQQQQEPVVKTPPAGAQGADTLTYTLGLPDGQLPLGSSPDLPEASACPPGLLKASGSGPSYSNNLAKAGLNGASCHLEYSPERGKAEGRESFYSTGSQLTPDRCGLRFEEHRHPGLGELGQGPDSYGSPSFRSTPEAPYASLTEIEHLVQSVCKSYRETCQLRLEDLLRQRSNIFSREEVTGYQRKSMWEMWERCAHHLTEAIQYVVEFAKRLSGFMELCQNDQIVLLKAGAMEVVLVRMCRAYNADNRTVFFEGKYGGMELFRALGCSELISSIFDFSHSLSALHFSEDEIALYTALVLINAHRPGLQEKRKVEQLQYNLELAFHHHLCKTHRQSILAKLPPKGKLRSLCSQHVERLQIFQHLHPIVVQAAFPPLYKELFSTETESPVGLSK
In short: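 Chimeric RORg-Gal4 transactivation in transfected HepG2; 24 h exposure; RT-PCR/capillary electrophoresis readout of reporter mRNA, DMSO baseline.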

[18] = target: Retinoic acid receptor alpha (Homo sapiens) (UniProt P10276); assay: ATG_RARa_TRANS: Attagene TRANS-FACTORIAL HepG2 Assay for human Retinoic Acid Receptor alpha (RARa) (AID 2283005; active = hit-call score of the fitted dose curve at least 0.9, where 1 is the maximum)
Retinoic acid receptor alpha (Homo sapiens), sequence (P10276 whole entry, looked up, the tested form may be a part): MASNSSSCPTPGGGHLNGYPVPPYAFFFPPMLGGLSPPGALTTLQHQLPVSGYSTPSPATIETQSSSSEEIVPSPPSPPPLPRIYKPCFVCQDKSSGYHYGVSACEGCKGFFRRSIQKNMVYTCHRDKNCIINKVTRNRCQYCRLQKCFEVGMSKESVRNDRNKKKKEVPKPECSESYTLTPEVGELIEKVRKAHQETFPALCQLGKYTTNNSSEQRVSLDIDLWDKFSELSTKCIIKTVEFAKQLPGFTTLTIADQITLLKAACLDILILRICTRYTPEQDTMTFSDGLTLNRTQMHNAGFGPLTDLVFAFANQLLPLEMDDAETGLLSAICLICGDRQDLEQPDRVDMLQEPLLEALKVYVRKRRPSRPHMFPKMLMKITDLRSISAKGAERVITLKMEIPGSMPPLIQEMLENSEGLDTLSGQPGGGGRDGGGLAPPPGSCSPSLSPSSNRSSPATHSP
In short: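 Reporter transcripts, measured by RT-PCR with fluorescent labeling and capillary electrophoresis after 24 h dosing, reflect activity of an exogenous human RARa–GAL4 fusion in transiently transfected HepG2. Fitted for increase relative to DMSO.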

[19] = target: Nuclear receptor subfamily 1 group I member 2 (Homo sapiens) (UniProt O75469); assay: ATG_PXR_TRANS: Attagene TRANS-FACTORIAL HepG2 Assay for human Pregnane X Receptor (PXR) (AID 2283008; active = hit-call score of the fitted dose curve at least 0.9, where 1 is the maximum)
Nuclear receptor subfamily 1 group I member 2 (Homo sapiens), sequence (O75469 whole entry, looked up, the tested form may be a part): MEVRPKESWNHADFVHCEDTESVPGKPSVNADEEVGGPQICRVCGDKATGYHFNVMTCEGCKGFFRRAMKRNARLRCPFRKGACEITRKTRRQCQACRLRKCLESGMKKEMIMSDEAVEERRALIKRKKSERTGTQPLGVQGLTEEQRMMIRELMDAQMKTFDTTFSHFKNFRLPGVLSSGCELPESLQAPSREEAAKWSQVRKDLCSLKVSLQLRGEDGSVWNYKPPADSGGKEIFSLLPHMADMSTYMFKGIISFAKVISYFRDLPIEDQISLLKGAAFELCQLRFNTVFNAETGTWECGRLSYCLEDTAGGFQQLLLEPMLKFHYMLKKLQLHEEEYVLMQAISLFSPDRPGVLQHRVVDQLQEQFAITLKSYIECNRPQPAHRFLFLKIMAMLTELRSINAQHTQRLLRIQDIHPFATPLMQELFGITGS
In short: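 Transactivation by exogenous PXR–GAL4 fusion measured as reporter transcript induction after 24 h compound treatment of transfected human HepG2 cells. Read-out via RT-PCR and capillary electrophoresis of labelled fragments, fitted upward relative to DMSO.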

Measured: AC50

CCC(C)(C)C(=O)OC1=C(c2ccc(Cl)cc2Cl)C(=O)OC12CCCCC2
inactive: [1] | [2] | [4] | [6] | [12] | [14] | [15] | [16] | [17]
active: [3] 4.04 µM | [5] 1.27 µM | [7] 13.4 µM | [8] 33.9 µM | [9] 24.7 µM | [10] 32.3 µM | [11] 32.6 µM | [13] 29.2 µM

CC1(C)C(C=C(Cl)Cl)C1C(=O)OC(C#N)c1ccc(F)c(Oc2ccccc2)c1 (stereo unspecified)
active: [5] 7.81 µM | [6] 2.22 µM | [13] 10.2 µM | [14] 20.9 µM | [19] 21.6 µM
inactive: [1] | [2] | [3] | [4] | [7] | [8] | [9] | [10] | [11] | [12] | [18] | [17]

C#CCN1C(=O)COc2cc(F)c(N3C(=O)C4=C(CCCC4)C3=O)cc21
inactive: [1] | [2] | [3] | [4] | [6] | [7] | [8] | [9] | [10] | [11] | [12] | [18] | [13] | [19] | [15]
active: [5] 40.4 µM | [14] 50 µM

CC[C@H](C)[C@H]1O[C@]2(C=C[C@@H]1C)C[C@@H]1C[C@@H](C/C=C(\C)[C@@H](O[C@H]3C[C@H](OC)[C@@H](O[C@H]4C[C@H](OC)[C@@H](O)[C@H](C)O4)[C@H](C)O3)[C@@H](C)/C=C/C=C3\CO[C@@H]4[C@H](O)C(C)=C[C@@H](C(=O)O1)[C@]34O)O2 (tested in a mixture with another compound)
inactive: [1] | [2] | [3] | [4] | [5] | [6] | [12] | [18] | [15]
active: [7] 12 µM | [8] 5.44 µM | [9] 9.38 µM | [10] 9.57 µM | [11] 12.4 µM | [13] 4.78 µM

CC(C)OC(=O)Nc1cccc(Cl)c1
inactive: [1] | [2] | [3] | [4] | [7] | [8] | [9] | [10] | [11] | [12] | [18] | [13] | [16] | [17]
active: [5] 21 µM | [6] 39.4 µM | [14] 50 µM | [19] 65.4 µM

O=C1c2ccccc2C(=O)N1SC(Cl)(Cl)Cl
active: [5] 14.8 µM
inactive: [1] | [2] | [3] | [4] | [6] | [7] | [8] | [9] | [10] | [11] | [12] | [18] | [13] | [14] | [19] | [16]
